Assay outcomes as filed in PubChem.
The full list was thinned out, with hits kept by preference.
p53null 39C kill = kills p53 null cells at the nonpermissive temperature | H1299 p53-null (neo) cells, 39C, ATPlite viability, 24 h | AID 904 | hit rate 0.97% among 55,000 | Potency, µM (series often up to 46.1 µM), most hits filed as cytotoxic; also: nearly all actives have a fitted effect of over 50% in size
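ATP-luminescence viability readout (ATPlite, 20 min RT) after 24 hr compound treatment at 39C of H1299-neo or H1299-p53A138V cells; titration up to 46 uM; normalized to DMSO and 100 uM tamoxifen; Hill-fit AC50.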
OvCa metastasis = inhibitors of ovarian cancer cell adhesion and invasion in omental model; hit rate 0.1% among 46,000; SKOV3ip1-GFP adhesion/invasion on 3D omental model, fluorescence; Potency, µM (highest dose often 45.8 µM), actives largely listed as inhibitors; AID 1963576; also: nearly all actives have a fitted effect of over 65% in size
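Primary human omental fibroblast/mesothelial 3D culture pre-formed 48 h. SKOV3ip1-GFP cells added with compounds (0.36-46 umol/L), incubated 2 h RT/16 h 37 C, fixed; GFP cells quantified at 488/509 nm.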
NTMT1 inh = inhibitors of human N-terminal methyltransferase NTMT1 | NTMT1 MTase-Glo SAH luminescence, purified enzyme | Q9BV86 | Potency, µM (top dose mostly 114 µM), actives largely listed as inhibitors | AID 1645870 | hit rate 2.5% among 59,000; also: nearly all actives have a fitted effect of over 65% in size
Target sequence (Q9BV86 whole entry, looked up): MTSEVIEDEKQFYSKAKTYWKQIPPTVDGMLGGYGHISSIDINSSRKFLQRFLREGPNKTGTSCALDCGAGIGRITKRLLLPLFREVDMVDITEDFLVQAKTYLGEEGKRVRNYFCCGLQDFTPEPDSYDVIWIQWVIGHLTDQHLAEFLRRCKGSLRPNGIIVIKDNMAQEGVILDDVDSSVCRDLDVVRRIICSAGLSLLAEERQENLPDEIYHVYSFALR
p53null 32C kill = selectivity test: cytotoxicity in p53 null cells, permissive temperature; hit rate 0.62% among 55,000; Potency, µM (top dose mostly 46.1 µM), hits mostly cytotoxic; H1299-neo p53 null cells, ATP luminescence, 24 h, 32C; also: nearly all actives have a fitted effect of over 55% in size
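H1299-neo, 600 cells/well; overnight 37C; cpd up to 46 uM, 24 h at 32C; ATPlite luminescence after 20 min RT; normalized to DMSO (0%) and tamoxifen 100 uM (100% kill); Hill-fit AC50.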
Hits are given with their value; . = inactive; ? = inconclusive; / = not tested or not shown; ! = not confirmed by another sample; [ ] = remark or other dose. Calls follow the shape of the dose curve; as a rule, active = well fitted curve in the direction sought with a large enough effect; inconclusive = small, poorly fitted or top-dose-only effect, or another doubt; inactive = no such curve, though single readings can be large; an effect the other way counts as inactive or inconclusive.

SMILES	p53null 39C kill	OvCa metastasis	NTMT1 inh	p53null 32C kill
CCc1ccc(N2CCn3c2nc2c3c(=O)n(Cc3c(F)cccc3Cl)c(=O)n2C)cc1	13µM	.	.	.
CCCCc1ccc(Nc2cc(C)nc(-n3nc(C)cc3C)n2)cc1	13µM	.	?	.
CC[C@H](C)[C@@H]([C@@H](CC(=O)N1CCC[C@H]1[C@H](OC)[C@@H](C)C(=O)N[C@@H](Cc1ccccc1)c1nccs1)OC)N(C)C(=O)[C@@H](NC(=O)[C@H](C(C)C)N(C)C)C(C)C	/	/	.	/
CCN(C(=O)c1ccco1)c1nnc(-c2ccc(OC)cc2)s1	13µM	/	/	?
Cc1cc(C)cc(Nc2cc(C(=O)NCCCN(C)C3CCCCC3)c3ccccc3n2)c1	13µM	.	.	?
COc1ccc(C2Nc3ccccc3C(=O)N2Cc2cccs2)cc1COc1c(C)cc(NC(C)=O)cc1C (stereo not drawn)	/	/	.	/
COc1cc2c(cc1O)CC[C@@H]1[C@@H]2CC[C@]2(C)[C@@H](O)CC[C@@H]12	/	/	35µM	/
CCOC(=O)CSc1nc2ccc(NC(=O)c3ccc(C)cc3)cc2s1	?	.	.	10µM
COc1cccc(-n2c(=O)[nH]cc(C(=O)Nc3ccc4c(c3)OCCO4)c2=O)c1	.	/	/	.
CCCCC[C@H](O)C=C[C@H]1[C@H](O)CC(=O)[C@H]1CCCCCCC(=O)O	/	.	.	/
O=C(NO)c1cnc(N2C[C@H]3C[C@@H]2CN3c2cc(C(F)(F)F)ccn2)nc1	/	/	.	/
CCc1ccc2nc(Nc3cc(Cc4ccccc4)nc(NC4CCC(O)CC4)n3)sc2c1 (stereo not drawn)	/	/	.	/
COc1ccc(N(Cc2cccs2)C(=O)c2ccco2)cc1	.	?	.	.
CCN(CC)CCNC(=O)c1c(C)[nH]c(/C=C2\C(=O)Nc3ccc(Cl)cc32)c1C	/	/	25µM	/
CC1OC(O[C@@H]2[C@@H](O)[C@H](OC(=O)[C@]34CCC(C)(C)C[C@H]3C3=CCC5[C@@]6(C)CC[C@H](O[C@@H]7O[C@H](C(=O)O)[C@@H](O)[C@H](O[C@@H]8OC[C@@H](O)[C@H](O)[C@H]8O)[C@H]7O[C@@H]7O[C@H](CO)[C@H](O)[C@H](O)[C@H]7O)[C@@](C)(C=O)C6CC[C@@]5(C)[C@]3(C)C[C@H]4O)O[C@H](C)[C@@H]2OC2OC(C)C(OC3OCC(O)C(O)C3O)C(O)C2O)C(O)C(O)C1O (stereo partly drawn)	/	/	.[6.45 µM]	/
Cc1ccc(-c2cc(C(=O)Nc3ccc(-c4noc(=O)[nH]4)cc3)c3ccccc3n2)cc1C	/	/	45µM	/
Cc1cc(N2CCOCC2)cc2[nH]c(-c3c(NCC(O)c4cccc(Cl)c4)cc[nH]c3=O)nc12 (stereo not drawn)	/	/	.	/
CCCN(CCC)C(=O)C1=Cc2ccc(-c3ccc(C(=O)N4CCCC4)cc3)cc2N=C(N)C1	/	/	.	/
Cc1ccccc1Nc1c(-c2ccc(N3CCOCC3)cc2)nc2ccccn12	0.32µM	.	.	1.6µM
Cc1ccc(S(=O)(=O)Nc2cnccc2C(=O)Nc2nc(-c3ccc(Oc4ccccc4)cc3)cs2)cc1	/	/	45µM	/
Cc1nc(NC(=O)N2CCC[C@@H]2C(N)=O)sc1-c1ccnc(C(C)(C)C(F)(F)F)c1	/	.	30µM	/
CN(CCCNC(=O)c1cc2c(Cl)nc3ccccc3c2s1)Cc1ccccc1	25µM	?	?	?
CCC1CCCCN1CCCNC(=O)c1ccc2c(c1)N(Cc1ccccc1)C(=O)c1ccccc1S2(=O)=O (stereo not drawn)	.	?	.	.
CC1CCN(c2ccc(-c3cccc(NS(=O)(=O)c4ccc(F)cc4F)c3)nn2)CC1	10µM	.	/	10µM
CCCOc1ccc(-c2nc(N3CCC(C)CC3)c3ccccc3n2)cc1	.	.	/	.
SMILES	p53null 39C kill	OvCa metastasis	NTMT1 inh	p53null 32C kill
O=C(Nc1ccc2nc(SCC(=O)N3CCOCC3)sc2c1)c1cccc(Cl)c1	?	.	.	32µM
Cc1cccc(CNc2ncnc3ccc(-c4ccoc4)cc23)c1	/	/	.	/
CCOc1cc(N2CCC(O)CC2)ccc1Nc1ncc2c(n1)N(C)c1ccccc1C(=O)N2C	/	.	?	/
CCCCNc1nc(C)nc2c1nc(-c1ccccc1)n2CCCN(CC)CC	/	/	.	/
CCC1CCCCN1CCCNC(=O)c1ccc2c(c1)N(Cc1ccc(Cl)cc1)C(=O)c1ccccc1S2(=O)=O (stereo not drawn)	25µM	.	?	.
Oc1ccc(CNc2cc(Br)ccn2)c2cccnc12	/	/	.	/
CCN(CC)CCn1c(-c2ccccc2)nc2c(NCCO)nc(C)nc21	/	/	89µM	/
Cc1ccc(-c2cc(C(=O)NCc3ccc(S(C)(=O)=O)cc3)c3ccccc3n2)cc1C	/	/	50µM	/
CCN(CCCNC(=O)c1cc2c(Cl)nc3ccccc3c2s1)Cc1ccccc1	.	.	?	.
Cc1ccc(S(=O)(=O)Nc2cccc(-c3ccc(N4CCC(C)CC4)nn3)c2)s1	16µM	.	/	13µM
Cn1cc(Cl)c(C2N=C(Nc3nc4ccccc4o3)NC3=C2C(=O)CCC3)n1 (stereo not drawn)	/	/	.	/
